# Measured values: PubChem BioAssay (Tox21)
# A number with no mark means an inactive call. Calls of active or inactive are those of the source. Calls come from the whole dose curve; as a rule, active = well fitted curve in the direction sought with a large enough effect in the repeat runs; inconclusive = weak or mixed curves; inactive = flat fitted curve, though single readings scatter.
# Test: qHTS assay to test for compound auto fluorescence at 535 nm (green) in HepG2 cells (AID 720675)
# Conditions: green autofluorescence 485/535 nm, 1 h; series mostly up to 91.3 µM
# Text: National Center for Advancing Translational Sciences [NCATS]
# NIH Chemical Genomics Center [NCGC]
# U.S. Environmental Protection Agency [EPA]
# National Institutes of Environmental Health Sciences [NIEHS]
# National Toxicology Program [NTP]
# U.S. Food and Drug Administration [FDA]
# Compound auto fluorescence often interferes with screening of the compound library against various biological targets and signaling pathways. Some of these compounds may have fluorophoric properties. Such properties may interfere with the assay outputs resulting in false positives and/or negatives. To decrease such complications and ensure the compound activities are relevant in terms of biological response, the Tox21 10K compound library was screened for auto fluorescence.
# From the fluorophores used as reporter signals in our screening assays, the auto fluorescence equivalencies of compounds against three fluorophores have been evaluated: Triamterene, Fluorescein and Rose Bengal sodium for blue, green and red fluorescence, respectively. The fluorescence intensities were measured using Excitation/Emission wavelengths at 405/460nm, 485/535nm and 540/590nm for blue, green and red labels, respectively. This assay includes the green fluorescence data.
# Tox21 Assay Protocol Summary:
# 2,000 HepG2 cells in 5 uL of culture medium (MEM containing 10% FBS) per well were dispensed into black wall/clear bottom 1536-well plates using a Multidrop Combi Dispenser (ThermoFisher Scientific, Waltham, MA). The assay plates were incubated overnight at 37 C to allow cell attachment to the well bottom, followed by the transfer of 23 nL compound or DMSO vehicle by a pintool work station (Kalypsys , San Diego, CA). After the assay plates were incubated for 1 hr at 37 C and 5% CO2, fluorescence intensities in the assay plates were measured by an Envision (PerkinElmer, Shelton, CT) plate reader using three labels for measuring blue, green and red fluorescence at […] 460, 535 and 590 nm respectively.
# % is set by controls: 0 for no effect and ±100 for the full control effect.
SMILES,outcome,"fluorescence, % of fluorescein control"
CCCCNCC,inactive,
CCc1ncc(C)[nH]1,inactive,
CC(CN1CC(=O)NC(=O)C1)N1CC(=O)NC(=O)C1 (stereo not given),inactive,
Cc1ccc(OC(=O)CC(C)C)cc1,inactive,
COC(=O)c1c(C)cc(O)c(C)c1O,inactive,
O=C1Nc2ccccc2C1=O,inactive,
CC(C)(C)C(=O)NCCCC(=O)O,inactive,
c1cc2ccc3ccc4ccc5cccc6c(c1)c2c3c4c56,,0.0742% [at 3.72 µM]
CC[C@@]1(c2ccccc2)NC(=O)N(C)C1=O,inactive,
CCO[Si](CC(C)C)(OCC)OCC,inactive,
CC(C)(O)c1ccc(C(C)(C)O)cc1,inactive,
CCCC(=O)CC,inactive,
CCCC(=O)OC,inactive,
CCCCCC(=O)CC,inactive,
COC(=O)N/N=C/c1c[n+]([O-])c2ccccc2[n+]1[O-],inactive,
Cc1ccccc1OCC(=O)O,inactive,
CCCC(C)C(O)CC (stereo not given),inactive,
CN(C)c1ccncc1,inactive,
CC(C)(C)C(=O)CC(=O)C(C)(C)C,inactive,
C/C=C(\C)C(=O)OC/C=C(\C)CCC=C(C)C,inactive,

SMILES,outcome,"fluorescence, % of fluorescein control"
COc1ccc2cc(CCC(C)=O)ccc2c1,,-0.11% [at 18.6 µM]
Cc1ccc2cccnc2c1,inactive,
NCC1CCC(C(=O)Oc2ccc(CCC(=O)O)cc2)CC1 (stereo not given),inactive,
CCCCS,inactive,
O=C(O)CCCCCCCCCC(=O)O,inactive,
O=C(O)CCC(=O)Nc1ccc(S(=O)(=O)Nc2nccs2)cc1,,-0.003% [at 18.6 µM]
CCOC(=O)c1ccc(N(C)C)cc1,inactive,
CCO/C=C1\N=C(c2ccccc2)OC1=O,inactive,
Cc1ccc(S(=O)(=O)NC(=O)NN2CC3CCCC3C2)cc1 (stereo not given),,0.0063% [at 18.6 µM]
CCCc1ccc(O)c(OC)c1,inactive,
N=C(N)S(=O)O,inactive,
COC(=O)/C=C(\C)CCC=C(C)C,inactive,
CC(O)C(CO)C(C)O (stereo not given),inactive,
NC(=O)CC[C@@H](N)C(=O)O,inactive,
O=C1CC2(CCCC2)CC(=O)N1CCNCC1COc2ccccc2O1 (stereo not given),inactive,
CN(C)CCc1c[nH]c2ccc(CS(=O)(=O)N3CCCC3)cc12,inactive,
CN1CCN(C(=O)C2CCCCC2)CC1,inactive,
CC(C)(C)OC=O,inactive,
C=CCN(CC=C)CC=C,inactive,
C=CC(C)(CCC=C(C)C)OC(=O)C(C)C (stereo not given),inactive,
